The source made the active and inactive calls.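 How the source made its calls: active means compounds blocking cell cycle progression with a potency of 5000 nM or lower; inconclusive means potency above 5000 nM but under 10000 nM; inactive means the rest.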

The nature of this assay: qHTS for Inhibitors of Ubiquitin-specific Protease USP2a Using CHOP2 as the Reporter: Cell Cycle. The note with it: HCT116 cell cycle arrest, propidium iodide DNA content, 16 h. The text has this: Homeostasis of cellular proteins is maintained through a combination of synthesis and degradation. The pathway that accounts for the majority of protein degradation is the ubiquitin-proteasomal pathway. Ubiquitin (Ub) is highly conserved in all cells and the generation of a multi-Ub chain typically targets proteins for degradation by the proteasome. However, ubiquitination is highly reversible and dynamic. Deubiquitination, the reverse process, is catalyzed through the action of enzymes referred to as isopeptidases or deubiquitinating enzymes (DUBs). This group of enzymes is collectively responsible for maintaining adequate pools of free ubiquitin and regulating the ubiquitination status of cellular proteins. The class of DUBs referred to as the ubiquitin-specific proteases (USP) family functions endoproteolytically to cleave Ub chains from a wide range of protein substrates. […] Cells in G2 have twice the fluorescence as cells in G1, and the Acumen allows the cells to be binned by their individual fluorescence properties. Therefore, in the presence of an active USP2 inhibitor the fluorescence of a cell would be lower since it would not progress from G1 to S and then G2. […]
HCT116 cells at 600 cells/well were plated in 96-well plates and allowed to adhere overnight (37C, […]). […] Intensity of the DNA stain per cell was quantified using the Acumen plate reader. […]
A general note: qHTS replaces the single test concentration by a dilution series.
For `Cc1ccc(S(=O)(=O)Nc2cc(C(F)(F)F)ccc2C(=O)Nc2nc(-c3ccccc3)cs2)cc1`, the Potency was 2000 nM (active).

These data come from PubChem BioAssay AID652264 (National Center for Advancing Translational Sciences (NCATS), 2013).
